# Experimental data: the supplement of paper PMC9794691
# Tests used:
# [1] = system: H1975; test: area under confluence curve of osimertinib + compound combination regimen (DTP regrowth); compare to osimertinib-only DTP control AUC of the same experiment (AUC (confluence x time, arbitrary)); conditions: test compound dose 1000 nM, DMSO control AUC in same experiment: 20657
# Method in brief: (§1)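 The area under the IncuCyte confluence–time curve, calculated in Prism and taken as the median of triplicates where available, is the value reported. It was measured in EGFR-mutant NSCLC lines that received the EGFR inhibitor either alone, followed by a test compound, or together with a fixed-dose test compound until the persister stage (10–21 days) and then drug-free medium. Medium was refreshed every 3–4 days until the inhibitor-only wells were confluent again.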
# [2] = system: HCC2279; test: as above; conditions: test compound dose 1000 nM, DMSO control AUC in same experiment: 40085
# Method in brief: as §1
# [3] = system: HCC2935; test: as above; conditions: test compound dose 1000 nM, DMSO control AUC in same experiment: 15413
# Method in brief: as §1
# [4] = system: HCC4006; test: as above; conditions: test compound dose 1000 nM, DMSO control AUC in same experiment: 10921
# Method in brief: as §1
# [5] = system: HCC827; test: as above; conditions: test compound dose 1000 nM, DMSO control AUC in same experiment: 48895
# Method in brief: as §1
# [6] = system: II-18; test: as above; conditions: test compound dose 1000 nM, DMSO control AUC in same experiment: 7080
# Method in brief: as §1
# [7] = system: H1975; test: area under confluence curve of compound monotherapy; compare to DMSO control AUC of the same experiment (AUC (confluence x time, arbitrary))
# Method in brief: (§2)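 EGFR-mutant adenocarcinoma lines (RPMI 1640, 10% FBS, 37 °C, 5% CO2) were seeded at 20,000–30,000 cells/well in 48-well plates and next day given test compound alone at one dose (highest with <50% parental inhibition, or 1 uM), refreshed after PBS washes every 3–4 days, then drug-free from DTP stage (10–21 days). IncuCyte confluence was tracked until EGFR-inhibitor-only wells regrew. Area under the confluence curve came from Prism (median of triplicates where run), beside same-experiment vehicle AUC.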
# [8] = system: HCC2279; test: as above
# Method in brief: as §2
# [9] = system: HCC2935; test: as above
# Method in brief: as §2
# [10] = system: HCC4006; test: as above
# Method in brief: as §2
# [11] = system: HCC827; test: as above
# Method in brief: as §2
# [12] = system: II-18; test: as above
# Method in brief: as §2
# [13] = 1000 nM, DMSO control AUC in same experiment: 20657
# [14] = 1000 nM, DMSO control AUC in same experiment: 15857
# [15] = 1000 nM, DMSO control AUC in same experiment: 14404
# [16] = 1000 nM, DMSO control AUC in same experiment: 19215
# [17] = 1000 nM, DMSO control AUC in same experiment: 18415
# [18] = 1000 nM, DMSO control AUC in same experiment: 21320
# [19] = 1000 nM, DMSO control AUC in same experiment: 11834
structure (smiles),measurement,setting,value
Cc1cc(N2C[C@@H](C)N[C@@H](C)C2)ncc1-c1ccc(-c2nc3c(ccn3C)c(=O)[nH]2)cc1 + C=CC(=O)Nc1cc(Nc2nccc(-c3cn(C)c4ccccc34)n2)c(OC)cc1N(C)CCN(C)C [osimertinib],area under confluence curve,"[1]; dosing schedule: sequential, osimertinib-only DTP control AUC in same experiment: 15943",12600
same,area under confluence curve,"[1]; dosing schedule: upfront, osimertinib-only DTP control AUC in same experiment: 27804",11600
same,area under confluence curve,"[2]; dosing schedule: sequential, osimertinib-only DTP control AUC in same experiment: 15997",7150
same,area under confluence curve,"[2]; dosing schedule: upfront, osimertinib-only DTP control AUC in same experiment: 28057",4140
same,area under confluence curve,"[3]; dosing schedule: sequential, osimertinib-only DTP control AUC in same experiment: 7139",3770
same,area under confluence curve,"[3]; dosing schedule: upfront, osimertinib-only DTP control AUC in same experiment: 19044",6190
same,area under confluence curve,"[4]; dosing schedule: sequential, osimertinib-only DTP control AUC in same experiment: 14882",6450
same,area under confluence curve,"[4]; dosing schedule: upfront, osimertinib-only DTP control AUC in same experiment: 18913",7770
same,area under confluence curve,"[5]; dosing schedule: sequential, osimertinib-only DTP control AUC in same experiment: 18675",2580
same,area under confluence curve,"[5]; dosing schedule: upfront, osimertinib-only DTP control AUC in same experiment: 25542",7720
same,area under confluence curve,"[6]; dosing schedule: sequential, osimertinib-only DTP control AUC in same experiment: 21122",1300
same,area under confluence curve,"[6]; dosing schedule: upfront, osimertinib-only DTP control AUC in same experiment: 22894",1140
O=C(NC[C@H](O)CN1CCc2ccccc2C1)c1ccnc(NC2CCC2)c1,area under confluence curve,"[7]; 300 nM, DMSO control AUC in same experiment: 20657",20400
same,area under confluence curve,"[8]; 300 nM, DMSO control AUC in same experiment: 40085",25900
same,area under confluence curve,"[9]; 300 nM, DMSO control AUC in same experiment: 15413",16200
same,area under confluence curve,"[10]; 300 nM, DMSO control AUC in same experiment: 10921",8430
same,area under confluence curve,"[11]; 300 nM, DMSO control AUC in same experiment: 43928",45500
same,area under confluence curve,"[12]; 300 nM, DMSO control AUC in same experiment: 7080",8360
Cc1cc(N2C[C@@H](C)N[C@@H](C)C2)ncc1-c1ccc(-c2nc3c(ccn3C)c(=O)[nH]2)cc1,area under confluence curve,[7]; [13],19600
same,area under confluence curve,"[8]; 1000 nM, DMSO control AUC in same experiment: 40085",40800
same,area under confluence curve,"[9]; 1000 nM, DMSO control AUC in same experiment: 15413",14600
same,area under confluence curve,"[10]; 1000 nM, DMSO control AUC in same experiment: 10921",10500
same,area under confluence curve,"[11]; 1000 nM, DMSO control AUC in same experiment: 48895",48800
same,area under confluence curve,"[12]; 1000 nM, DMSO control AUC in same experiment: 7080",6490
Cn1cc(CNCC2CCN(c3ncc(C(=O)NO)cn3)CC2)c2ccccc21 [Quisinostat],area under confluence curve,"[7]; 10 nM, DMSO control AUC in same experiment: 20657",8960
same,area under confluence curve,"[8]; 10 nM, DMSO control AUC in same experiment: 29252",18800
same,area under confluence curve,"[9]; 10 nM, DMSO control AUC in same experiment: 13875",8250
same,area under confluence curve,"[10]; 10 nM, DMSO control AUC in same experiment: 16638",11600
same,area under confluence curve,"[11]; 10 nM, DMSO control AUC in same experiment: 27404",25100
same,area under confluence curve,"[12]; 10 nM, DMSO control AUC in same experiment: 7080",3280
O=C(c1cc(Cc2n[nH]c(=O)c3ccccc23)ccc1F)N1CCN(C(=O)C2CC2)CC1 [Olaparib],area under confluence curve,[7]; [14],12200
same,area under confluence curve,[8]; [15],14700
same,area under confluence curve,[9]; [16],20800
same,area under confluence curve,[10]; [17],19900
same,area under confluence curve,[11]; [18],20700
same,area under confluence curve,[12]; [19],10800
COc1nn(C)cc1Nc1nccc(-c2c[nH]c3c(NC(=O)[C@@H](C)N4CCN(C)CC4)cccc23)n1,area under confluence curve,[7]; [14],17600
same,area under confluence curve,[8]; [15],15500
same,area under confluence curve,[9]; [16],20800
same,area under confluence curve,[10]; [17],18600
same,area under confluence curve,[11]; [18],19500
same,area under confluence curve,[12]; [19],5850
C[C@@H](Nc1cc(F)cc(F)c1)c1cc(C(=O)N(C)C)cc2c(=O)cc(N3CCOCC3)oc12,area under confluence curve,[7]; [13],18600
same,area under confluence curve,"[8]; 1000 nM, DMSO control AUC in same experiment: 29252",24500
same,area under confluence curve,"[9]; 1000 nM, DMSO control AUC in same experiment: 13875",10800
same,area under confluence curve,"[10]; 1000 nM, DMSO control AUC in same experiment: 16638",13600
same,area under confluence curve,"[11]; 1000 nM, DMSO control AUC in same experiment: 27404",24900
same,area under confluence curve,"[12]; 1000 nM, DMSO control AUC in same experiment: 18482",11000
